Measurements published in PubChem BioAssay (EPA / NIEHS).
Activity calls are given as the source filed them. How the source made its calls: active means hit-call score of the fitted dose curve at least 0.9, where 1 is the maximum; inactive means score below 0.9.

Test: CEETOX_H295R_OHPROG: CeeTox H295R High-throughput Steroidogenesis Assay for OH-Progesterone (OHPROG) (AID 2283435);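 on AC50: human adrenal H295R cells primed 48 h with 10 µM forskolin; 17alpha-hydroxyprogesterone secreted into medium measured by HPLC-MS/MS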
Details: actives raise or lower the signal
How it was run: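 Human adrenocortical H295R cells, passage 10 or lower, were treated with chemical for 48 h after forskolin priming, and hormone output in the medium was quantified by LC-MS/MS.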

Row | Compound | AC50 | outcome
1 | CCCOC(=O)c1ccc(O)cc1 | 7.73 µM (active) | 
2 | COC(=O)CCCCC(=O)OC |  | inactive
3 | C[C@@H]1C[C@H]2[C@@H]3CCC4=CC(=O)C=C[C@]4(C)[C@@]3(F)[C@@H](O)C[C@]2(C)[C@@]1(O)C(=O)COP(=O)(O)O |  | inactive
4 | CC#C[C@]1(O)CC[C@H]2[C@@H]3CCC4=CC(=O)CCC4=C3[C@@H](c3ccc(N(C)C)cc3)C[C@@]21C | 0.218 µM (active) | 
5 | NC(=O)N(O)[C@@H]1C=C[C@H](Oc2cccc(Oc3ccc(F)cc3)c2)C1 |  | inactive
6 | O=c1c(-c2ccc(O)cc2)coc2cc(O)ccc12 | 26.5 µM (active) | 
7 | c1ccc2cc3c(ccc4ccccc43)cc2c1 | 6.08 µM (active) | 
8 | O=[N+]([O-])c1ccc(O)cc1 | 27.3 µM (active) | 
9 | CN1CCC[C@H]1c1cccnc1 |  | inactive
10 | OC1CCC(C2CCCCC2)CC1 (configuration not stated) |  | inactive
11 | Oc1cccc(O)c1 |  | inactive
12 | Nc1cccc2c(N)cccc12 | 1.78 µM (active) | 
13 | O=C(O)c1ccccc1C(c1ccc(O)cc1)c1ccc(O)cc1 | 7.38 µM (active) | 
14 | CCc1ccc(CCOc2ccc(CC3SC(=O)NC3=O)cc2)nc1 (configuration not stated) |  | inactive
15 | CCCCCCCCCCCCCCCS(=O)(=O)Oc1ccccc1 | 5.48 µM (active) | 
16 | CC1=C(/C=C/C(C)=C/C=C/C(C)=C/C(=O)O)C(C)(C)CCC1 |  | inactive
17 | c1ccc2c(c1)ccc1ccccc12 | 55.1 µM (active) | 
18 | CCc1nn(C2CCCCC2)c2cc(C3(C#N)CCC(C(=O)O)CC3)ccc12 (configuration not stated) |  | inactive
19 | CCCCCCCCC(=O)O |  | inactive
20 | CCC(=C(c1ccc(O)cc1)c1ccc(OCCN(C)C)cc1)c1ccccc1 |  | inactive
21 | COc1ccc([N+](=O)[O-])cc1N | 6.07 µM (active) | 

Test: CEETOX_H295R_ANDR: CeeTox H295R High-throughput Steroidogenesis Assay for Androstenedione (ANDR) (AID 2283436);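 further: human H295R adrenal cells exposed for 48 h with androstenedione measured in medium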
Details: actives raise or lower the signal
Experimental: CEETOX_H295R is a cell-based, multiplexed-readout assay that uses H295R, a human adrenal gland cell line, with measurements taken at 48 hours after chemical dosing in a 96-well plate.CEETOX_H295R_ANDR is one of 23 assay component(s) measured or calculated from the CEETOX_H295R assay. It is designed to make measurements of hormone induction, a form of inducible reporter, as detected with absorbance signals by HPLC-MS-MS technology.Data from the assay component CEETOX_H295R_ANDR was analyzed into 1 assay endpoint. This assay endpoint, CEETOX_H295R_ANDR, was analyzed with bidirectional fitting relative to DMSO as the negative control and baseline of activity. […] To generalize the intended target to other relatable targets, this assay endpoint is annotated to the steroid hormone intended target family, where the subfamily is androgens.
Cell culture and media preparation procedures were conducted in accordance with OECD Test No. 456 guidelines, with minor modifications. H295R cells (ATCC CRL-2128) were expanded for 5 passages and frozen in batches in liquid nitrogen. Prior to the steroidogenesis assay, H295R cells were thawed and passed at least 4 times. The maximum passage was 10. Cells were maintained in a 1:1 mixture of DMEM/F12 supplemented with 5ml/L ITS+ Premix (BD Bioscience) and 12.5 ml/L Nu-Serum (BD Bioscience). […] For steroid quantification, media samples were shipped to OpAns, LLC (Durham, NC) on dry ice, and samples were thawed to room temperature prior to liquid-liquid extraction. […] Steroid hormones were separated by HPLC, eluted using a reverse phase C18 gradient with electrospray positive ionization, followed by quantification by tandem mass spectrometry (MS/MS). Data were acquired on a MassHunter Workstation Acquisition version B03.01 (Agilent Technologies, Inc.) and processed using MassHunter Quantitative Analysis for QQQ. Accuracy was determined for each hormone analyte from 3 standards to determine upper and lower limits of quantification (ULOQ and LLOQ, respectively) using a 7-point standard curve. Precision and accuracy of the extraction and quantification methods were calculated as the percent relative standard deviation (%RSD) of the spiked standards and percent spiked standard recovered, respectively. […] Test medium was removed following chemical exposure, and cell viability was evaluated in the same wells by MTT. […] Absorbance was read at 570 and 650nm using a Packard Fusion microplate reader. Background correction of absorbance units was used to determine percent change relative to controls. […] When a test chemical reduced cell viability to 20% - 70%, the test chemical was diluted 10-fold and re-evaluated, but if cell viability was <20%, then the test chemical was diluted 100-fold and re-evaluated. […]

Row | Compound | AC50 | outcome
22 | O=c1c(-c2ccc(O)cc2)coc2cc(O)ccc12 | 15.2 µM (active) | 
23 | Nc1cccc2c(N)cccc12 |  | inactive
24 | O=C(O)c1ccccc1C(c1ccc(O)cc1)c1ccc(O)cc1 |  | inactive
25 | CCC(=C(c1ccc(O)cc1)c1ccc(OCCN(C)C)cc1)c1ccccc1 |  | inactive

Test: CEETOX_H295R_CORTIC: CeeTox H295R High-throughput Steroidogenesis Assay for Corticosterone (CORTIC) (AID 2283437);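 further: corticosterone secreted into medium quantified by mass spectrometry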;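 on AC50: human H295R adrenal cells prestimulated with forskolin before chemical exposure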
Details: actives raise or lower the signal
How it was run: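 Steps: seed H295R, adhere overnight; 10 uM forskolin 48 h; replace with chemical (0.1% DMSO) 48 h; extract medium with MTBE; quantify corticosterone by HPLC-MS/MS; score bidirectionally vs DMSO.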

Row | Compound | outcome | AC50
26 | CCCOC(=O)c1ccc(O)cc1 | inactive | 
27 | C#C[C@]1(O)CC[C@H]2[C@@H]3CCC4=CC(=O)CC[C@@H]4[C@H]3CC[C@@]21C | inactive | 
28 | COC(=O)CCCCC(=O)OC | inactive | 
29 | C[C@@H]1C[C@H]2[C@@H]3CCC4=CC(=O)C=C[C@]4(C)[C@@]3(F)[C@@H](O)C[C@]2(C)[C@@]1(O)C(=O)COP(=O)(O)O | inactive | 
30 | NC(=O)N(O)[C@@H]1C=C[C@H](Oc2cccc(Oc3ccc(F)cc3)c2)C1 | inactive | 
31 | O=c1c(-c2ccc(O)cc2)coc2cc(O)ccc12 |  | 1.22 µM (active)
32 | OC1CCC(C2CCCCC2)CC1 (configuration not stated) |  | 23.2 µM (active)
33 | Oc1cccc(O)c1 | inactive | 
34 | Nc1cccc2c(N)cccc12 | inactive | 
35 | O=C(O)c1ccccc1C(c1ccc(O)cc1)c1ccc(O)cc1 | inactive | 
36 | CCc1ccc(CCOc2ccc(CC3SC(=O)NC3=O)cc2)nc1 (configuration not stated) | inactive | 
37 | CCCCCCCCCCCCCCCS(=O)(=O)Oc1ccccc1 | inactive | 
38 | c1ccc2c(c1)ccc1ccccc12 | inactive | 
39 | CCc1nn(C2CCCCC2)c2cc(C3(C#N)CCC(C(=O)O)CC3)ccc12 (configuration not stated) | inactive | 
40 | CCCCCCCCC(=O)O | inactive | 
41 | CCC(=C(c1ccc(O)cc1)c1ccc(OCCN(C)C)cc1)c1ccccc1 | inactive | 
42 | COc1ccc([N+](=O)[O-])cc1N |  | 8.72 µM (active)
